This is a sample that favours compounds with a hit; in the whole collection about 7.9% have one here.
Lassa entry inh = blocks Lassa virus binding to or entry into cells; Lassa virus pseudotype entry inhibition, cell reporter; Potency, µM (titrated, usually from 37.9 µM), actives largely listed as inhibitors; hit rate 1.2% among 300,000; calls by dose curve; tested in HEK293 cells; note: nearly all actives have a fitted effect of over 50% in size
FMDV inh = blocks foot and mouth disease virus | Potency, µM (doses to about 57.9 µM), most hits filed as inhibitors | AID 1159524 | FMDV antiviral cell-based qHTS | hit rate 1.2% among 410,000; calls by dose curve; tested in HEK293T cells; note: read-out not given here; nearly all actives have a fitted effect of over 45% in size
HCV inhibitor = inhibitors of hepatitis C virus infection; Potency, µM (top dose mostly 41.8 µM), actives largely listed as inhibitors; hit rate 3.4% among 340,000; AID 651820; Huh7.5.1 HCVcc-Cre infection, luciferase reporter, 44 h; active = well fitted inhibition curve with a large enough effect; inconclusive = small, poorly fitted or top-dose-only effect, or another doubt; inactive = no such curve, though single readings can be large or run the other way
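After 44 h co-culture of compound, cells and HCVcc-Cre (~0.5 moi), substrate is added for 15 min at room temperature and luciferase measured over 15 sec. Cells were seeded at 1,000/well and pre-cultured 4 h.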
HCMV antiviral = blocks human cytomegalovirus replication. HFF cells, HCMV-luciferase reporter, 72 h; active compounds read low. activity change, negative = inhibition, % at 57.5 µM. hit rate 4.5% among 410,000. AID 1259415; in the data active = activity change below about -60%; inconclusive = no clear call, values can overlap the other calls; inactive = above about -39%
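Two compound doses tested in HFFs infected with HCMV-luciferase, MOI 1 PFU/cell, 72 h at 37C. Lysate luminescence read with OneGlo; data normalized against buffer-only and 10uM Salinomycin inhibitor controls.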
MARV entry inh = Marburg virus entry inhibition. Marburg virus pseudotyped entry inhibition, cell reporter. Potency, µM (highest dose often 37.8 µM), usual class: inhibitors. hit rate 1.8% among 300,000. AID 540276; calls by dose curve; tested in HEK293 cells
Each line names hits and unclear results; the compound was inactive in the other large screens.

CN1N=C(C(C)(C)C)CC1=O	HCMV antiviral inconclusive, MARV entry inh 22µM
CC(C)(C)c1ccc(O[C@@H]2[C@H](O)CO[C@@H]2/C=C/C#Cc2ccccc2)cc1	none (no result: Lassa entry inh, FMDV inh, HCV inhibitor, HCMV antiviral)
Cc1ccc(Cl)cc1N1CCN(C(=O)c2noc(C(C)C)c2[N+](=O)[O-])CC1	HCV inhibitor 3.5µM, HCMV antiviral -92 (no result: Lassa entry inh, MARV entry inh)
O=S(=O)(CCOc1ccccc1)c1nc2ccccc2[nH]1	HCMV antiviral -69
Cc1cc(Br)ccc1NC(=O)CSc1c2c(nc3ccccc13)CCC2	FMDV inh inconclusive, HCMV antiviral -95, MARV entry inh inconclusive (no result: HCV inhibitor)
CC(=O)c1ccc([C@@H]2C=C[C@H](O)[C@@H](CO)O2)cc1	none (no result: Lassa entry inh, FMDV inh, HCV inhibitor, HCMV antiviral)
CCN(CC)C(=O)Cn1cc(C(=O)C(=O)Nc2ccc3c(c2)OCCO3)c2ccccc21	Lassa entry inh inconclusive, HCV inhibitor inconclusive, MARV entry inh inconclusive
CCOC(=O)c1c(C)[nH]c(C(=O)N/N=C\c2ccccc2O)c1C	Lassa entry inh 8.9µM, HCV inhibitor inconclusive, HCMV antiviral -100, MARV entry inh inconclusive
CN(CC(=O)Nc1ccccc1-c1ccccc1)Cc1ccccc1Cl	HCMV antiviral inconclusive, MARV entry inh 11µM
CCC(=O)Nc1cccc(-c2nc3ccccc3o2)c1	HCV inhibitor inconclusive
O=C(CSc1ncnc2c1oc1ccccc12)N1CCN(c2ccccc2)CC1	none
CCn1c(SCc2nc(-c3ccccc3)no2)nnc1-c1cccs1	none
O=C(NN=Cc1c(O)ccc2ccccc12)c1ccc2c(c1)OCO2	HCV inhibitor 5µM, HCMV antiviral -102 (no result: Lassa entry inh, MARV entry inh)
O=C(Nc1ccc(N2CCN(C(=O)c3ccccc3)CC2)cc1)c1cc2ccccc2o1	Lassa entry inh 14µM, FMDV inh 14µM, HCV inhibitor inconclusive, HCMV antiviral -66, MARV entry inh inconclusive
Cn1c(N)c(C(=O)COC(=O)c2cc(S(=O)(=O)N3CCOCC3)ccc2F)c(=O)n(C)c1=O	HCV inhibitor inconclusive, MARV entry inh 7.1µM
O=C(CCC1CCCN(C(=O)c2ccc3cc[nH]c3c2)C1)N1CCN(c2ccccn2)CC1 (stereo not drawn)	Lassa entry inh inconclusive, FMDV inh inconclusive, HCMV antiviral inconclusive, MARV entry inh inconclusive
c1ccc(Oc2ccc(Nc3ncc(-c4ccccc4)o3)cc2)cc1	Lassa entry inh 0.25µM (no result: FMDV inh, HCV inhibitor, HCMV antiviral, MARV entry inh)
Cc1ccc2cc(-c3noc(C(C)(C)C)n3)c(=O)[nH]c2c1	none
Cc1nnc(SCC(=O)Nc2ccc3c(c2)OCO3)o1	HCMV antiviral -60
CC(=O)c1cccc(Nc2cc(C)nc3nc(-c4ccccc4C)nn23)c1	none (no result: HCV inhibitor)
O=C(N/N=C/c1c(O)ccc2ccccc12)c1ccc(CO)nc1	Lassa entry inh inconclusive, HCV inhibitor 11µM, HCMV antiviral -99, MARV entry inh 11µM
O=C([C@@H]1C[C@@H](Sc2nc3ccccc3[nH]2)CN1CC1CCCCC1)N1CCOCC1	none (no result: Lassa entry inh, HCV inhibitor, HCMV antiviral, MARV entry inh)
Nc1nc(=O)n(C2CC(O)C(CO)O2)cc1F (stereo not drawn)	Lassa entry inh inconclusive, HCMV antiviral -97, MARV entry inh inconclusive
CC(C)CCNC(=O)[C@@H](c1ccccc1)N1Cc2ccccc2C1=O	none (no result: HCV inhibitor)
Cc1cc(-c2ccccc2)n2nc(N)nc2n1	none (no result: Lassa entry inh, MARV entry inh)
O=C(NC(=S)Nc1ccc(N2CCOCC2)cc1)c1ccccc1	MARV entry inh inconclusive
CCN(CC)S(=O)(=O)c1ccc2c(c1)N(CC(=O)N(C)Cc1ccccc1)C(=O)CO2	none (no result: HCV inhibitor)
CC1CCCN(C(=O)c2ccc(S(=O)(=O)N3CCC(c4nc5ccccc5s4)CC3)cc2)C1 (stereo not drawn)	Lassa entry inh inconclusive, HCV inhibitor 10µM, HCMV antiviral inconclusive, MARV entry inh inconclusive (no result: FMDV inh)
CCCS(=O)(=O)c1nc(S(=O)(=O)c2ccc(C)cc2)c(NCc2ccccc2Cl)s1	MARV entry inh inconclusive (no result: HCV inhibitor)
CCOC(=O)c1c(NC(=O)CSc2nnc(N)s2)sc(C)c1-c1ccc(C)cc1	FMDV inh inconclusive, HCV inhibitor 25µM, HCMV antiviral inconclusive (no result: Lassa entry inh, MARV entry inh)
Cc1occc1C(=O)NCCCCNC(=O)c1ccoc1C	HCMV antiviral -98
CCCCOc1ccc(C(=O)NCC(=O)NCCOc2ccccc2OC)cc1	HCV inhibitor 13µM (no result: Lassa entry inh, MARV entry inh)
CCn1cc(C(=O)NCc2ccc(Cl)cc2)c(=O)c2cc(S(=O)(=O)N(C)C3CCCCC3)ccc21	Lassa entry inh inconclusive, MARV entry inh 2.82µM (no result: HCV inhibitor)
C=CCN1C(=S)N=NC1c1ccccc1 (stereo not drawn)	none (no result: Lassa entry inh, FMDV inh, HCV inhibitor, HCMV antiviral)
COc1cc([C@H]2C[C@H](C(F)(F)F)n3ncc(C(=O)O)c3N2)cc(OC)c1OC	none (no result: Lassa entry inh, FMDV inh, HCV inhibitor, HCMV antiviral)
Cc1ccc(S(=O)(=O)N2CCOCC2)cc1C(=O)OCC(=O)c1c(N)n(C)c(=O)n(C)c1=O	none (no result: Lassa entry inh, MARV entry inh)
CCN(CC)c1ccc(/C=N/Nc2ccc(C)cc2)c(O)c1	none
CC1SC(=S)N(c2ccc(N(C)C)cc2)C1=O (stereo not drawn)	HCV inhibitor inconclusive, HCMV antiviral -71.4
COc1ccc(-c2cc(C(=O)NCCc3ccc(OC)c(OC)c3)c3ccccc3n2)cc1	Lassa entry inh inconclusive (no result: HCV inhibitor, MARV entry inh)
Cc1cccc(Nc2nc(-c3ccc(F)cc3)cs2)n1	Lassa entry inh 13µM, HCV inhibitor inconclusive, MARV entry inh inconclusive
O=C(OCCN1C(=O)c2cccc3c(N4CCOCC4)ccc(c23)C1=O)c1cccc(Cl)c1	Lassa entry inh inconclusive, FMDV inh inconclusive, HCV inhibitor 11.2µM, MARV entry inh inconclusive (no result: HCMV antiviral)
O=C(CCC1CCCN(C(=O)c2ccc3[nH]ccc3c2)C1)N1CCN(c2ccccn2)CC1 (stereo not drawn)	Lassa entry inh inconclusive, FMDV inh inconclusive, HCV inhibitor inconclusive, HCMV antiviral -83, MARV entry inh inconclusive
Cc1nn(-c2ccccc2)c2sc(C(=O)NC3CCCCC3)cc12	HCV inhibitor 2.5µM (no result: FMDV inh)
O=C(Cc1ccc(Cl)cc1)NC1CCCCCC1	Lassa entry inh inconclusive
Cn1cc(Br)c(C(=O)NNC(=O)Nc2ccccc2C(F)(F)F)n1	none
CCOC(=O)c1sc(=S)n(-c2ccccc2OC)c1N	none
O=C(c1cc2c(s1)-c1ccccc1S(=O)(=O)C2)N1CCN(Cc2ccccc2)CC1	FMDV inh 20µM, HCV inhibitor 10µM, HCMV antiviral -74 (no result: Lassa entry inh)
CC1=C(C(=O)OC2CCCCC2)C(c2ccc(N(C)C)cc2)NC(=O)N1 (stereo not drawn)	HCV inhibitor inconclusive (no result: Lassa entry inh, MARV entry inh)
CCOC(=O)Cc1csc(NC(=O)COc2ccc(N(C)S(=O)(=O)c3ccc(C)cc3)cc2)n1	FMDV inh 17.8µM, HCV inhibitor inconclusive, MARV entry inh inconclusive
Fc1ccccc1COc1ccc(/C=N/NC(=S)NCc2ccccc2)cc1	Lassa entry inh inconclusive
